Bioassay records as filed in PubChem BioAssay.
The entries come from a sample that favours hits as a whole.
ERK EGF inh: inhibitors of EGF-stimulated ERK signaling pathway. HEK293-V1b, EGF-stimulated phospho-ERK AlphaScreen. Potency, µM (highest dose often 11.5 µM), for inactives: at the highest dose activity change, negative = inhibition, usual class: inhibitors. actives 0.41% (n = 130,000). AID 1454; active means well fitted inhibition curve with a large enough effect;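 further: plate controls were stimulated vehicle wells for no effect and unstimulated vehicle basal for full effect; nearly all actives have a fitted effect of over 55% in size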
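HEK293 cells stably expressing V1b receptor, serum-reduced (1% FBS) overnight, pretreated 30 min with compound, then stimulated 5 min with 25 nM EGF; phospho-ERK detected by AlphaScreen SureFire. AC50 from Hill fits, normalized to DMSO and EGF.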
Numbers without * were called inactive; ! = not confirmed by another sample; [ ] = remark or other dose. Potency means the concentration at half of the fitted maximal effect.

SMILES | ERK EGF inh
NS(=O)(=O)c1ccc(NC(=S)N2CCN(c3cccc(Cl)c3)CC2)cc1 | -3.0%
Clc1cncc(Cl)c1NNc1c2ccccc2nc2ccccc12 | 12.6µM*
CCN(CC)S(=O)(=O)c1cc(NC(=O)Cn2ncc(Cl)c(Cl)c2=O)ccc1C | 20µM*
O=S(=O)(Nc1nc2ccccc2nc1N1CCN(c2ccccc2)CC1)c1ccc(F)cc1 | -3.0%
c1cc2c(cc1C1CCCCC1)c1c3n2CCCNC3CCC1 (stereo not given) | 28.2µM*
COc1ccccc1CN1CCC2(CC1)CCN(C(=O)c1csnn1)CC2 | 1.8%
OC(c1cc(-c2ccc(Cl)cc2)nc2ccccc12)C1CCCCN1 (stereo not given) | 31.6µM*
Cc1nc2cnc(N(C)C)nc2n(C)c1=O | -12.6%
COc1ccc(-c2csc(NC(=O)c3ccoc3C)n2)cc1 | 15.8µM*
COc1ccc2[nH]c3c(NCCC4=CCCCC4)ncnc3c2c1 | 20µM*
CC(Nc1oc(-c2ccccc2)nc1-c1cccc2ccccc12)c1ccccc1 (stereo not given) | -6.0%
COc1ccccc1-c1csc(NC(=O)c2ccc(N3C(=O)CCC3=O)cc2)n1 | 28.2µM*
COc1cc(OC)c(C(=O)NCC2CCCO2)cc1OC (stereo not given) | 3.6%
Cc1ccc(CNCCNCCO)s1 | -5.3%
COCCc1ccc(OC[C@H](O)CNC(C)C)cc1 | 1.7%[25.7 µM]
CCCCC[C@H](O)/C=C/C1=C(C/C=C\CCCC(=O)O)C(=O)CC1 | -14.1%
N#C/C(=C/c1ccco1)C(N)=S | -6.5%[57.5 µM]
Cc1ccc(/C=C2\SC(=S)N(CCCC(=O)NNC(=O)c3ccccc3O)C2=O)cc1 | 3.5%[57.5 µM]
C[C@]12C[C@@](C)(C=C1/C=C/c1ccccc1)C(=O)C[C@H]2c1ccccc1 | -3.1%
COc1ccc(-c2cn[nH]c2C)cc1OC | -11.3%
S=C(NC1CCCC1)N1CCN(c2cccc(Cl)c2)CC1 | -1.1%
CCc1cc(C(C)=O)c(O)cc1OCCCCCC(C)(C)c1nn[nH]n1 | -6.0%
C[C@H]1[C@H](NC(=O)/C(=N/OC(C)(C)C(=O)O)c2csc(N)n2)C(=O)N1S(=O)(=O)O (stereo in doubt) | 5.0%[25.7 µM]
CC(C)Oc1ncnc2c1[nH]c1ccccc12 | 0.7%[57.5 µM]
COc1ccccc1CN1CCCC2(CCN(S(C)(=O)=O)CC2)C1 | -2.6%
SMILES | ERK EGF inh
CCOC(=O)c1csc(NC(=O)c2ccc(N3C(=O)CCC3=O)cc2)n1 | -14.9%
C[C@H]1C[C@]2(O[C@@H]2C)C(=O)O[C@@H]2CCN(C)C/C=C(/COC(=O)[C@]1(C)O)C2=O | 1.6%
C(=N\Nc1nc(-c2ccccc2)cs1)/c1ccncc1 | -2.6%
O=C(CCNC(=O)c1ccccc1Cl)Nc1cc(C(F)(F)F)ccc1Cl | 0.2%
CCOC(=O)c1ccc(NC(=O)Cn2ncc(Cl)c(Cl)c2=O)cc1 | 4.5%
O=C(NC(=S)NCCO)c1sc2ccccc2c1Cl | 6.8%
COc1ccc(-c2[nH]nc3oc(=O)c(CCO)c(C)c23)cc1 | 15.8µM*
CCN1C(=C(C#N)C#N)C=Cc2ccccc21 | -4.8%
O=C(c1csnn1)N1CCC2(CC1)CCN(C(c1ccccc1)c1ccccc1)CC2 | -0.2%
Cc1nnc(SCC(=O)c2ccccc2F)n1Cc1ccccc1 | -6.4%[57.5 µM]
COc1ccc(CNc2ncncc2-c2ccccc2Cl)c(OC)c1 | 15.5%
COc1cc(C=C2C(=O)c3ccccc3C2=O)cc(OC)c1 | -3.1%[57.5 µM]
NC(Cc1cc(I)c(Oc2cc(I)c(O)c(I)c2)c(I)c1)C(=O)O (stereo not given) | 0.2%
CCC(/C=C1\Sc2ccc(OC)cc2N1CCO)=C\c1sc2ccc(OC)cc2[n+]1CCO | 14.1µM*
CN(C)CCCOC1C(C(O)CO)OC2OC(C)(C)O[C@@H]21 (stereo not given in full) | 0.3%
O=c1c(-c2cc(F)cc(F)c2)nc2cnc(N3CCNCC3)nc2n1CCc1ccccc1 | -4.1%
CC(=O)SC1CC2=CC(=O)CC[C@]2(C)C2CC[C@@]3(C)[C@@H](CC[C@@]34CCC(=O)O4)C12 (stereo not given in full) | 4.6%
Nc1nc(O)c2ncn([C@H]3CC[C@@H](CO)O3)c2n1 | 19.6%
CN(C)S(=O)(=O)c1ccc(-c2csc(N/N=C/c3ccco3)n2)cc1 | 20µM*
COc1cccc(-c2cncnc2NCc2ccccc2)c1 | 36.0%
Cc1ccc(C)c(N2CCN(C(=O)c3cccn4c(=O)c5sccc5nc34)CC2)c1 | -1.0%
OC(c1cc(C(F)(F)F)nc2c(Cl)cc(Cl)cc12)C1CCCCN1 (stereo not given) | -0.3%[57.5 µM]
COc1ccc(C2CC(=O)Oc3c(C(CCN4CCN(c5ccccc5)CC4)c4ccc(N(C)C)cc4)c(OC)cc(OC)c32)cc1 (stereo not given) | 15.8µM*
COc1ccccc1/C=C/C(=O)N1CCCC1 | 19.0%
CCCCc1ccc(N/C(N)=N/c2nc(C)cc(C)n2)cc1 | 17.8µM*
SMILES | ERK EGF inh
O=C(NC1CCCCC1)c1ccc(Cl)c(NC(=O)c2ccccc2F)c1 | -13.9%
COC(=O)c1ccc(C(/C=C/[C@@H](C)C(=O)N[C@H](C)CO)NC(=O)OCc2ccccc2)cc1 (stereo not given in full) | 2.4%
COc1cc(OC)c(-c2c3cc(O)c(=O)cc-3oc3cc(O)c(O)cc23)cc1OC | 15.8µM*
COc1ccc(-c2cc(C(=O)NN)[nH]n2)cc1 | 0.8%
COc1ccc(-c2csc(NC(=O)c3ccc(S(C)(=O)=O)cc3)n2)cc1 | -9.9%
CCNc1ncc2nc(-c3ccc(OC)cc3)c(=O)n(-c3ccc(OC)cc3)c2n1 | -4.0%
COc1cc2oc(-c3ccccc3)cc(=O)c2cc1OC | 5.7%
Cn1cccc1C(=O)N1CCC2(CC1)CN(C(=O)Nc1cccc(C#N)c1)C2 | 0.7%
COc1cccc(-n2c(SCC(=O)N3CCCCC3)nc3c([nH]c4ccccc43)c2=O)c1 | -7.1%[57.5 µM]
CCCCC/C=C\C/C=C\C=C\[C@@H](O)C/C=C\CCCC(=O)O | -2.7%
Cc1cc(Cl)c2ccccc2n1 | -1.7%
O=C(CN1C(=O)/C(=C/c2ccccc2)SC1=S)NNC(=O)c1ccccc1O | 14.1µM*
O=[N+]([O-])c1cccc(-c2ncc3ccccn23)c1 | -21.7%
O=C(/C=C/c1ccco1)Nc1nc(-c2ccc(F)c(F)c2)cs1 | -6.0%[57.5 µM]
O=S(=O)(CCc1ccccc1)c1nnnn1C1CCCCC1 | -3.5%
CCc1ccc(Nc2c([N+](=O)[O-])c(=O)oc3ccccc23)cc1 | 17.8µM*
NC(=O)c1ccc(N=Nc2c(-c3ccccc3)[nH]n(-c3ccccc3)c2=O)cc1 | -7.3%
COC(=O)N1CCC2(CC1)CN(c1ccncc1)C2 | 3.4%
Cc1ccc(SC2=C(Sc3ccc(C)cc3)C(=O)c3ccccc3C2=O)cc1 | 2.0%[57.5 µM]
CC(=O)O[C@@]1(C(C)=O)CCC2C3CC(C)C4=CC(=O)CC[C@@]4(C)C3CC[C@]21C (stereo not given in full) | -5.2%
COc1cc2[nH]c(=S)nc(NCc3cccs3)c2cc1OC | -9.1%
Cn1cccc1C(=O)N1CCC2(CCCN(C(=O)Nc3cccc(C#N)c3)C2)CC1 | 5.1%
CC(C)CC(=O)/C(=C\c1ccc(Cl)cc1Cl)n1cncn1 | 28.2µM*
CCCOc1ncnc2c1[nH]c1ccc(OC)cc12 | -12.4%[57.5 µM]
COc1ccccc1-c1nccc(NCc2cnc(C)cn2)n1 | 15.2%
